PG9 binder – binds the HIV-1 gp120 antibody PG9. TR-FRET gp120-PG9 antibody binding. inhibition, % at 6.7 µM. actives 0.43% (n = 360,000). AID 624416; in the data active = inhibition above about 8.5%
aDG glyco act – alpha-DG glycosylation activation; Pro5-aDG cells, alpha-DG glycosylation AlphaScreen (IIH6); 0% Pro5, 100% B10-LARGE cell signal; activation, % at 10 µM; actives 0.22% (n = 360,000);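 active = activation of at least 8% versus controls, or a plate z-score of at least 8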;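 also: Pro5 are CHO cells carrying HIG-tagged alpha-DG that lacks glycosylation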
ZTA DNA inh – ZTA (EBV) inhibition in EBNA-1 counter-screen; actives 0.15% (n = 320,000); ZTA-DNA binding, fluorescence polarization; inhibition, % at 11 µM; P03206; in the data active = inhibition above about 33%
Target sequence (P03206 whole entry, looked up): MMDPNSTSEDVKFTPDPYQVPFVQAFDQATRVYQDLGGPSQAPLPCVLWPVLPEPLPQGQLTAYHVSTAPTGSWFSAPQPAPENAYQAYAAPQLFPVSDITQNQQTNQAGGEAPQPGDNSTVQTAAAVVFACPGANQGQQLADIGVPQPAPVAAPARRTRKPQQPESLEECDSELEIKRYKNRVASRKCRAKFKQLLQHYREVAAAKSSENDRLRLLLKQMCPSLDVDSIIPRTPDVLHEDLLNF
NCF1 inh – inhibitors of human p47phox binding; P14598; p47phox/p22phox peptide binding, fluorescence polarization, 2 h; inhibition, % at 24.7 µM; actives 0.53% (n = 220,000);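 active = inhibition above about 30%, limit read from the data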;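 also: 0% = p47phox with labelled peptide and 100% = labelled peptide alone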
Target sequence (P14598 whole entry, looked up): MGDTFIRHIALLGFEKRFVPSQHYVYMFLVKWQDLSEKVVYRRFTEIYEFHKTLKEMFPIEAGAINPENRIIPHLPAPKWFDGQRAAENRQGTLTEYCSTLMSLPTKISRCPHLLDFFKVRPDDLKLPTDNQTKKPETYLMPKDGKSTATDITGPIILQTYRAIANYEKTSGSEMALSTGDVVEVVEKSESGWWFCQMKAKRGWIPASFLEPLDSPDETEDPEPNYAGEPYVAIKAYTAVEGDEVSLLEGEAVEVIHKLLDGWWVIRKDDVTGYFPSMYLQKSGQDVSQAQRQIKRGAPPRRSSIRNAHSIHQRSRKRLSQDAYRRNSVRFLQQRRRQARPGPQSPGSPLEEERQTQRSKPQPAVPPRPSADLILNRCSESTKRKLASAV
Rev-erbA mod – modulates human Rev-erb alpha binding to DNA. P20393. Rev-erbα–FITC-DNA binding, fluorescence polarization, 90 min. activity, % at 10 µM. actives 0.79% (n = 370,000). AID 1259318;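 active = activity above about 14%, limit read from the data; passing the limit was not always enough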;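 also: 0% = DMSO wells with 35 nM protein and 100% = DMSO wells with 750 nM protein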
EBNA-1 inhibitor – blocks EBNA-1 binding to DNA | AID 1950 | actives 0.34% (n = 300,000) | EBNA-1 DNA binding, fluorescence polarization | inhibition, % at 14.8 µM; in the data active = inhibition above about 28%
Rev-erbA confirm – confirmation of modulators of human Rev-erb alpha DNA binding; shares compounds with Rev-erbA mod; Rev-erb alpha FITC-DNA binding, fluorescence polarization, 90 min; activation, % at 25 µM; actives 61% (n = 3,000); AID 1259319;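 active = activation at or above a set limit, or at least 3 SD above the negative control mean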;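 also: 0% = 35 nM protein with DMSO and 100% = 750 nM protein high control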
RORg counter – RORgamma DNA-binding activity, dose-response counter-screen; shares compounds with Rev-erbA mod; purified RORgamma protein-FITC-DNA binding, fluorescence polarization; IC50, µM; actives 8% (n = 910); AID 1259320;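 active = Compounds whose fitted half-maximal concentration for disrupting protein-DNA binding is below 10 micromolar; the record names Rev-erb in its text, so the target is in doubt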
* marks the source's active call; other numbers are inactive results; . = not tested or not shown. The list is not random: actives were taken first. Their share in the collection is about 1.9%.

SMILES	PG9 binder	aDG glyco act	ZTA DNA inh	NCF1 inh	Rev-erbA mod	EBNA-1 inhibitor	Rev-erbA confirm	others
CCC(NC(=O)c1ccc2c(c1)c(C)c(C)n2Cc1ccc(-c2ccccc2C#N)cc1)c1ccccc1 (stereo not given)	.	.	.	.	-0.1	.	.
COC(=O)c1cc(COc2ccc3c(c2)oc(=O)c2ccccc23)c(C)o1	1.6	0.2	2.2	3.0	28.9*	-2.6	23.6*
COC(=O)c1ccc(Cn2ccc3ccc(-c4ccc5ccn(C(=O)c6cccc(OC)c6)c5c4)cc32)cc1	.	.	.	.	39.5*	.	52.2*	RORg counter=>40
CCCNC(=O)c1c(NC(=O)C2COc3ccccc3O2)sc2c1CCCC2 (stereo not given)	0.2	-0.1	-7.4	-3.2	48.8*	1.3	3.8
CCc1nnc(NC(=O)C2CCN(c3ncnc4sc(C)c(C)c34)CC2)s1	-0.7	0.0	-0.3	.	35.1*	.	5.8
Cc1c(N=Nc2c(-c3ccc([N+](=O)[O-])cc3)[nH]n(C(N)=S)c2=O)cccc1[N+](=O)[O-]	-3.0	-0.6	.	22.2	-33.5	.	.
COc1ccc(Cn2ccc3ccc(-c4ccc5ccn(C(=O)c6cccc(OC)c6)c5c4)cc32)cc1	.	.	.	.	37.5*	.	70.6*	RORg counter=>40
O=C(CSc1ncnc2c1cnn2Cc1ccccc1)Nc1ccc2c(c1)OCCO2	-0.2	0.0	1.9	-1.1	-1.0	14.8	.
Cc1cccc(Cl)c1NC(=S)NN	-2.8	-0.1	11.3	-2.2	2.0	-8.2	.
CC(Sc1nn(-c2ccc(F)cc2)c(=S)s1)C(=O)c1c(N)n(C)c(=O)n(C)c1=O (stereo not given)	1.5	0.1	-9.8	.	22.1*	0.9	23.5*
Cc1ccc2nsnc2c1S(=O)(=O)N(Cc1ccco1)Cc1cc2cccc(C)c2[nH]c1=O	.	-0.6	-2.5	0.5	26.4*	-2.5	14.5
O=S(=O)(c1ccc(Cl)cc1)N1CCN(c2nc(-c3cccs3)nc3ccccc23)CC1	-2.3	0.0	.	-26.0	29.4*	.	14.5
COCCCN1C(=O)[C@H](CC(=O)NCCCCc2ccccc2)[C@]2(C(=O)OC)CCCCC=C12	.	.	.	.	-10.6	.	.
O=S1(=O)c2c(NCc3ccco3)cccc2Oc2ccccc2CN1Cc1cn(Cc2cccc(F)c2)nn1	.	.	.	.	-0.2	.	.
C[C@H]1CN(C[C@H](Cc2ccccc2)C(=O)NCC(=O)O)CC[C@@]1(C)c1cccc(O)c1	.	.	.	.	-3.5	.	.
O=C(NC1CCCCCC1)c1cc2ccccc2oc1=O	-3.3	-0.2	-11.0	.	-0.2	-4.6	.
O=c1[nH]c2cc(Br)c(Br)nc2[nH]1	.	.	.	.	-2.3	.	.
C#CCNC(=O)C[C@H]1C[C@@]2(C(=O)OC)C(=C[C@H](C(C)(C)C)O[C@@H]2C)N(Cc2cccc3ccccc23)C1=O	.	.	.	.	5.8	.	.
COC(=O)[C@H]1C[C@@]2(n3ccc4ccccc43)c3ccccc3N[C@H]2N1	.	.	.	.	0.9	.	.
Cc1cc(N(CCO)CCO)ccc1N=Nc1cc(F)ccc1F	-0.8	-0.1	14.5	-43.5	54.3*	12.6	28.6*
COc1ccc(S[C@]2(C(=O)N3CCN(C(C)=O)CC3)CC(=O)N(C(=O)Nc3ccc(C)c(Cl)c3)[C@@H]2c2ccc(OC)cc2)cc1	.	.	.	.	-4.0	.	.
Fc1ccc(NC2CCC23CCC(c2ccccc2)CC3)cc1C(F)(F)F (stereo not given)	.	.	.	.	6.4	.	.
CCc1nnc(NS(=O)(=O)c2ccc(Nc3ccc([N+](=O)[O-])c4nonc34)cc2)s1	-3.5	-0.3	-2.6	-113.0	21.4*	1.0	33.1*	RORg counter=>40
CN(C)c1ccc(/C=C2/C=C(c3ccc4c(c3)CCCC4)OC2=O)cc1	1.5	2.3	-6.5	45.2*	24.6*	4.2	3.1
CC1CCCC(NC(=O)CSC2=Nc3ccccc3C3CC=NN23)C1C (stereo not given)	-0.7	0.1	-6.0	.	17.0*	.	-0.3
SMILES	PG9 binder	aDG glyco act	ZTA DNA inh	NCF1 inh	Rev-erbA mod	EBNA-1 inhibitor	Rev-erbA confirm	others
CCOC(=O)[C@](C)(N)Cc1ccc(O)c(O)c1	.	.	.	.	-4.3	.	.
Cc1cccc(N2CCN(c3ccc4cc(S(=O)(=O)N5CCCCC5)ccc4n3)CC2C)c1 (stereo not given)	0.0	0.7	-14.1	.	78.2*	-13.6	49.5*	RORg counter=>40
O=C(CCN1C(=O)/C(=C/c2ccco2)SC1=S)Nc1ccc(C(=O)O)c(O)c1	-4.7	0.0	27.1	.	-11.2	-5.4	.
O=C(CCc1nnc2ccc(N3CCCC3)nn12)Nc1ccc(F)c(F)c1	-0.8	0.4	4.2	.	18.6	12.0	.
Cc1ccc(OCC(=O)NC(=S)Nc2cccc(NC(=O)c3ccc(Cl)cc3Cl)c2)cc1	-1.9	0.0	-15.4	-8.9	3.8	19.7	.
COc1cc(NC(=O)c2nccnc2N)cc(C(=O)Nc2cccc(C(F)(F)F)c2)c1	-2.0	0.3	14.4	-20.5	2.9	8.0	.
Cc1cc(N2CCOCC2)n2nc(C)c(-c3ccc(Cl)cc3)c2n1	1.3	0.4	7.3	.	25.6*	4.8	-1.1
CCCCC1=CC2=C(c3ccco3)C(=O)C(C)(OC(=O)c3ccc(OC)cc3)C(=O)C2=CN1CCCOC(C)C (stereo not given)	1.1	0.1	-0.8	0.2	3.0	-0.5	.
Cc1cc(NC(=O)c2ccc(NS(=O)(=O)c3ccccc3)cc2)no1	.	.	.	.	-4.0	.	.
CCCCCc1nc2c(c(=O)c3ccccc3n2C)c(=O)n1Cc1ccc(OC)cc1	0.6	0.4	3.5	-8.5	67.0*	1.9	34.1*	RORg counter=>40
COc1ccc(Cn2c(-c3ccccc3C)nc3c(c(=O)c4ccccc4n3C)c2=O)cc1	1.5	-0.1	-2.9	.	44.6*	1.6	1.8
CC1(Cc2ccccc2C#N)C(=O)Nc2ccc(-c3ccccc3)cc21 (stereo not given)	-1.1	0.0	.	.	35.6*	.	51.0*	RORg counter=>40
O=C(CN1CCN(c2nc(-c3ccccc3)cs2)CC1)Nc1ccc(Cl)cc1	.	.	.	.	-3.4	.	.
COC(=O)[C@@]12CCCCN1[C@H](c1ccc(-c3cc(C(C)=O)cs3)cc1)[C@H]1C(=O)N(C)C(=O)[C@H]12	0.5	-0.4	19.7	.	30.5*	-7.2	21.8*
Oc1[nH]c2ccc(Br)cc2c1N=NC(=S)N1CCOCC1	-0.8	0.3	12.4	-18.2	18.9*	0.4	24.0*
CCCCC(=O)O[C@]1(C(=O)CO)CCC2C3CCC4=CC(=O)CC[C@]4(C)C3[C@@H](O)C[C@@]21C (stereo not given in full)	.	.	.	.	0.2	.	.
CC(C)C[C@H](NC(C)(C)C(=O)NC1CCCCC1)C(=O)NCC(c1ccccc1)c1ccccc1	.	.	.	.	-1.5	.	.
CSCCCNc1nc(C)nc2c1nnn2Cc1ccccc1	.	.	.	.	-0.9	.	.
CCCCCOc1ccc(NC(=O)CSc2cccc3cccnc23)cc1	-2.3	2.1	5.3	16.6	45.7*	-1.9	38.9*	RORg counter=1.35*
CC(=O)c1sc(NC(=O)c2ccccc2F)nc1-c1ccccc1	1.8	0.4	-13.2	-5.8	17.0*	-16.7	11.0

Screens deposited in PubChem by several laboratories.
